# Results published in PubChem BioAssay (NCATS).
# Inconclusive results are not listed. Values without a mark were called inactive. Some of the results follow. Entries that show only a call come without a potency. Calls of active or inactive are those of the source. Calls come from the whole dose curve; as a rule, active = well fitted curve in the direction sought with a large enough effect; inconclusive = small, poorly fitted or top-dose-only effect, or another doubt; inactive = no such curve, though single readings can be large; an effect the other way counts as inactive or inconclusive.
# What was measured:
# [1] = target: Rap guanine nucleotide exchange factor 3 (Homo sapiens) (UniProt O95398); experiment: Confirmatory qHTS for antagonist of cAMP-regulated guanine nucleotide exchange factor 3 (EPAC1) (AID 1645880); settings: EPAC1 Rap1B-BODIPY-GDP exchange, fluorescence; activity, negative = inhibition: at 115 µM (top of the series); note: nearly all actives have a fitted effect of over 55% in size; note: potency is the fitted concentration of half-maximal effect
# Summary of the method: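 Nucleotide exchange uses 100 nM EPAC1, 250 nM RAP1B-BODIPY-GDP and 50 uM GDP, with compounds in a concentration-titration series. After 5 min at room temperature, fluorescence (480 nm ex/540 nm em) is read every 5 min for 30 min. Data are normalized to control ATA and DMSO.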
# [2] = target: Rap guanine nucleotide exchange factor 3 (Homo sapiens) (UniProt O95398); experiment: Confirmatory qHTS for agonist of cAMP-regulated guanine nucleotide exchange factor 3 (EPAC1) (AID 1645881); note: nearly all actives have a fitted effect of over 75% in size; note: potency is the fitted concentration of half-maximal effect;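 for activation: EPAC1 catalysed release of BODIPY-GDP from Rap1B seen as fluorescence loss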
# [3] = target: Rap guanine nucleotide exchange factor 4 (Homo sapiens) (UniProt Q8WZA2); experiment: Confirmatory qHTS for agonist of cAMP-regulated guanine nucleotide exchange factor 4 (EPAC2) (AID 1645884);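 note: nucleotide exchange releases bodipy-GDP from Rap1 and this lowers its fluorescence; nearly all actives have a fitted effect of over 65% in size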; note: potency is the fitted concentration of half-maximal effect
# [4] = target: Rap guanine nucleotide exchange factor 4 (Homo sapiens) (UniProt Q8WZA2); experiment: Confirmatory qHTS for antagonist of cAMP-regulated guanine nucleotide exchange factor 4 (EPAC2) (AID 1645885); note: nearly all actives have a fitted effect of over 25% in size; note: potency is the fitted concentration of half-maximal effect
# [5] = target: Rap guanine nucleotide exchange factor 3 (Homo sapiens) (UniProt O95398); experiment: Counterscreen qHTS for antagonist of cAMP-regulated guanine nucleotide exchange factor 3 (EPAC1) (AID 1645888);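 note: fluorescence loss as bound BODIPY-GDP is released from Rap1B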
# Summary of the method: (§1)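 Rap1B–BODIPY-GDP (250 nM) with 50 uM GDP; compounds pin-transferred to 9.74 nM–152 uM final (activator) or from 7.32 nM upwards (inhibitor). Fluorescence Ex/Em 480/540 nm read at 5 and 30 min, then after adding cAMP or buffer, at room temperature.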
# [6] = target: Rap guanine nucleotide exchange factor 3 (Homo sapiens) (UniProt O95398); experiment: Counterscreen qHTS for agonist of cAMP-regulated guanine nucleotide exchange factor 3 (EPAC1) (AID 1645889); note: nearly all actives have a fitted effect of over 40% in size; note: potency is the fitted concentration of half-maximal effect
# Summary of the method: as §1
# [7] = Counterscreen for APE1 Inhibitors: Fluorescent Dye Displacement Assay (AID 2564);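 note: loss of thiazole orange fluorescence as the dye is displaced from duplex DNA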
# Summary of the method: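 ThO 250 nM + dsDNA 50 nM (THF abasic site, 5'-TAMRA), Tris-HCl pH7.5/50mM NaCl/2 mM MgCl2/0.01% Tween-20; compounds pin-transferred; ex 480/em 540 nm endpoint. Neutral = no compound; no-DNA ThO wells = negative control.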
# [8] = target: Endonuclease 4 (Escherichia coli (strain K12)) (UniProt P0A6C1); experiment: Counterscreen for APE1 Inhibitors: qHTS Assay for Inhibitors of Endonuclease IV (AID 2565)
# Summary of the method: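 E. coli EndoIV at 2 nM final, preincubated 15 min at room temperature with compound, then 50 nM TAMRA/BHQ-2 THF abasic-site duplex added. Buffer: 50 mM Tris-HCl pH 7.5, 50 mM NaCl, 2 mM MgCl2, 1 mM DTT, 0.01% Tween-20. Kinetic fluorescence increase, third minus first read.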
# [9] = target: DNA repair nuclease/redox regulator APEX1 (Homo sapiens) (UniProt P27695); experiment: Confirmation qHTS Assay for Inhibitors of the Human Apurinic/apyrimidinic Endonuclease 1 (APE1) (AID 2572); settings: purified APE1, fluorogenic abasic-site DNA cleavage; note: potency is the fitted concentration of half-maximal effect; nearly all actives have a fitted effect of over 30% in size
# Summary of the method: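 Enzyme preincubated 15 min at room temperature with compound; reaction started with 50 nM final double-stranded THF abasic-site substrate (5'-TAMRA, 3'-BHQ-2). Fluorescence read kinetically (525/598 nm); third-minus-first read difference gives reaction progress.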
# [10] = target: DNA repair nuclease/redox regulator APEX1 (Homo sapiens) (UniProt P27695); experiment: qHTS FP-Based Assay for Inhibitors of the Human Apurinic/apyrimidinic Endonuclease 1 (APE1) (AID 2573)
# From the text: The apurinic/apyrimidinic endonuclease APE1 is the primary mammalian enzyme responsible for the removal of abasic (or AP) sites in DNA and functions centrally in the base excision DNA repair (BER) pathway. […] Thus, targeting APE1 could improve the efficacy of current treatment paradigms by promoting selective sensitization or protection of diseased and normal cells, respectively.
# In order to gain insight into the mode of action of confirmed APE1 inhibitors, we implemented a miniaturized fluorescence polarization assay designed to report on compounds which competitively displace ds-DNA substrate. The fluorescence polarization assay has been implemented in 384- and 1536-well format for binding of TAMRA-labeled double-stranded DNA probe not containing a quencher. The binding of protein to DNA is inhibited by ATA, a general inhibitor of APE1 activity.
# See also related primary fluorogenic assay (AID 2517). […]
# Three uL of enzyme were dispensed to 1536-well Greiner black solid bottom plates. […] The plates were immediately transferred into ViewLux High-throughput CCD imager (Perkin-Elmer) in order to measure the reaction progress in kinetic mode (three reads every 60 seconds) using 525 nm excitation and 598 nm emission fluorescence protocol. The fluorescence intensity difference between the third and the first time points was used to compute reaction progress.
# [11] = target: Tumor susceptibility gene 101 protein (Homo sapiens) (UniProt Q99816); experiment: qHTS Assay for Iinhibitors of HIV-1 Budding by Blocking the Interaction of PTAP/TSG101: Hit Validation (AID 651600); note: nearly all actives have a fitted effect of over 70% in size; note: potency is the fitted concentration of half-maximal effect
# Summary of the method: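 Fluorescence polarization binding assay: Tsg101 binding domain (10 uM) mixed with compounds and FITC-labeled PTAP peptide (50 nM) in HEPES pH 7.5, 0.15 M NaCl, 0.01% Tween 20, EDTA, TCEP; 20 min at r.t.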
# [12] = target: DNA polymerase iota (Homo sapiens) (UniProt Q9UNA4); experiment: qHTS for Inhibitors of Polymerase Iota: Confirmatory Assay for Cherry-picked Compounds (AID 720496); settings: Pol iota primer extension, TAMRA/BHQ fluorescence; note: potency is the fitted concentration of half-maximal effect
# Summary of the method: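 Read-out is TAMRA fluorescence (525 nm excitation, 598 nm emission) at 0 and 10 min. It reflects strand displacement from a BHQ-2-quenched template by 10 nM Pol iota, with 50 nM final substrate after 15 min compound preincubation.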
# [13] = target: Lethal(3)malignant brain tumor-like protein 1 (Homo sapiens) (UniProt Q9Y468); experiment: qHTS Assay for the Inhibitors of L3MBTL1: Hit Validation (AID 540279); settings: L3MBTL1 methyl-lysine binding inhibition, biochemical qHTS; note: potency is the fitted concentration of half-maximal effect; nearly all actives have a fitted effect of over 70% in size
# Summary of the method: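 L3MBTL1 (50 nM final) preformed 30 min with biotinylated H3(1-15)K9me1 peptide (75 nM), then compound 30 min at room temperature. Streptavidin donor and nickel chelate acceptor AlphaScreen beads (10 ug/mL each final) added for 30 min before read.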
# [14] = target: DNA polymerase kappa (Homo sapiens) (UniProt Q9UBT6); experiment: qHTS for Inhibitors of Polymerase Kappa: Confirmatory Assay for Cherry-picked Compounds (AID 720501); settings: purified Pol-kappa, fluorescent strand-displacement substrate; note: potency is the fitted concentration of half-maximal effect
# Summary of the method: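 10 nM human Pol-kappa was preincubated with compound 15 min at room temperature, then 50 nM (final) primer/template substrate with TAMRA-labeled reporter strand and BHQ-2-labeled template added. Fluorescence (Ex 525, Em 598 nm) read at 0 and 10 min.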
# [15] = target: DNA polymerase eta (Homo sapiens) (UniProt Q9Y253); experiment: qHTS for Inhibitors of Polymerase Eta: Confirmatory Assay for Cherry-picked Compounds (AID 720502); settings: Pol eta primer extension, TAMRA/BHQ fluorescence, 10 min; note: potency is the fitted concentration of half-maximal effect
# Summary of the method: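 Compounds are preincubated 15 min at room temperature with 10 nM human Pol eta, with buffer-only wells serving as negative control. Adding 50 nM final substrate starts the reaction, and TAMRA fluorescence is read over 10 min.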
# Rap guanine nucleotide exchange factor 3 (Homo sapiens), sequence (O95398 whole entry, looked up): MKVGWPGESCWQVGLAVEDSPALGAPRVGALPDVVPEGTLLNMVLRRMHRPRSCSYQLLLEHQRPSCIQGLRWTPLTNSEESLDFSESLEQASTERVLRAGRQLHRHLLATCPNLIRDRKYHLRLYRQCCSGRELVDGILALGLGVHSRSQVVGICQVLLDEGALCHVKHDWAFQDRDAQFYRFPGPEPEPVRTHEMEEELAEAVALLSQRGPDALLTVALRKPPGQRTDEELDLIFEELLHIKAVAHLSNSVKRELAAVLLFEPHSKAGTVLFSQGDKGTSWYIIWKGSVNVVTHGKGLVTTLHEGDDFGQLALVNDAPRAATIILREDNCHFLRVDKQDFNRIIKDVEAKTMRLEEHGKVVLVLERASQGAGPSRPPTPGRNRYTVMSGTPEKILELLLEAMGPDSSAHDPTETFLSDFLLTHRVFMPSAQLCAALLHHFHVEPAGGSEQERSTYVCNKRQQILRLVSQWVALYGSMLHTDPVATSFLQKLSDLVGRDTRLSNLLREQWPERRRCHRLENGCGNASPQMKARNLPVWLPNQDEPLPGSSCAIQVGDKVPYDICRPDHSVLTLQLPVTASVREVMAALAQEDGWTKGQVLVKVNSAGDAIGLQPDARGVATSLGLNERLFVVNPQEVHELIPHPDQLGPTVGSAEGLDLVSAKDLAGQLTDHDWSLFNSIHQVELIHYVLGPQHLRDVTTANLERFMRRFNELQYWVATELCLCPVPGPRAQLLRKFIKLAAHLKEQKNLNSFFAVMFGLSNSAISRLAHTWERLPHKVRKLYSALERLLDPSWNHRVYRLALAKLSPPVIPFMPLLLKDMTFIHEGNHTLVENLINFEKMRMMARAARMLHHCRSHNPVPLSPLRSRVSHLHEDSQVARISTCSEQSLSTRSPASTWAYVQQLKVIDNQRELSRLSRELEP
# Tumor susceptibility gene 101 protein (Homo sapiens), sequence (Q99816 whole entry, looked up, the tested form may be a part): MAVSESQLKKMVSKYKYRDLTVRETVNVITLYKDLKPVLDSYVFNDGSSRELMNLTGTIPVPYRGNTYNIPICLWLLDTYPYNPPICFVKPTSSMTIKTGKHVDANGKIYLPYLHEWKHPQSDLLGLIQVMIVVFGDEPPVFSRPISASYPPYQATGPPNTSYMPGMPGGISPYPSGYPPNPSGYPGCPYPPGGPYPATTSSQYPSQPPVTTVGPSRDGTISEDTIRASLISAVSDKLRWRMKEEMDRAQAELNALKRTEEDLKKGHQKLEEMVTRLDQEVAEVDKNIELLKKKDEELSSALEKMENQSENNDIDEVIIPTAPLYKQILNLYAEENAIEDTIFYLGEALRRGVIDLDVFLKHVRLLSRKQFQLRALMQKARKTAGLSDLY
# Rap guanine nucleotide exchange factor 4 (Homo sapiens), sequence (Q8WZA2 whole entry, looked up): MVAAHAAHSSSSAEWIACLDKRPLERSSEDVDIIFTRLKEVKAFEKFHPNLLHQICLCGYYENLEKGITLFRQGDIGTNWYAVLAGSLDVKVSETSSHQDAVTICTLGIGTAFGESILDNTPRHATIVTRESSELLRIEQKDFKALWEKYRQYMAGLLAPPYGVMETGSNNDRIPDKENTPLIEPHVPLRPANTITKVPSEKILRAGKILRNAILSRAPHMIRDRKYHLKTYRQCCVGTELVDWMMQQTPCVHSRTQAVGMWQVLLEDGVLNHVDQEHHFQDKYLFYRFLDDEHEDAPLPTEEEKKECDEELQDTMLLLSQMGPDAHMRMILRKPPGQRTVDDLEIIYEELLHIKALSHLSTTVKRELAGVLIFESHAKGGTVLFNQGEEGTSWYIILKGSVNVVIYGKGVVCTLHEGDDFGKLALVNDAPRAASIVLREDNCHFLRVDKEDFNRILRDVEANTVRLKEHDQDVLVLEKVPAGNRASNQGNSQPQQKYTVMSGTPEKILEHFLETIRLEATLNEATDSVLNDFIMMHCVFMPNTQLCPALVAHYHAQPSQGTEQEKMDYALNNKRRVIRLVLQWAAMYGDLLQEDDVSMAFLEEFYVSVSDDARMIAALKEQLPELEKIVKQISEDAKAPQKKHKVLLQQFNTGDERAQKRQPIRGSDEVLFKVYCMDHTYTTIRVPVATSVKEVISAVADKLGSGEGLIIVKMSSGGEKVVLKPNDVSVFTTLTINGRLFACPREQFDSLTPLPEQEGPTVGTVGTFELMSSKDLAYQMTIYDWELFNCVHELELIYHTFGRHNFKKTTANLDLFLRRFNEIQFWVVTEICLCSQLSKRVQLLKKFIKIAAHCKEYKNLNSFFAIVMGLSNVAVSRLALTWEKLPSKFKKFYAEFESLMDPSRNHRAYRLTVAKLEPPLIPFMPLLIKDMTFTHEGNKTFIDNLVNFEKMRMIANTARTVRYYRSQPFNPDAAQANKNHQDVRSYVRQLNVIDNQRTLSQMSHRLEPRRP
# DNA polymerase iota (Homo sapiens), sequence (Q9UNA4 whole entry, looked up): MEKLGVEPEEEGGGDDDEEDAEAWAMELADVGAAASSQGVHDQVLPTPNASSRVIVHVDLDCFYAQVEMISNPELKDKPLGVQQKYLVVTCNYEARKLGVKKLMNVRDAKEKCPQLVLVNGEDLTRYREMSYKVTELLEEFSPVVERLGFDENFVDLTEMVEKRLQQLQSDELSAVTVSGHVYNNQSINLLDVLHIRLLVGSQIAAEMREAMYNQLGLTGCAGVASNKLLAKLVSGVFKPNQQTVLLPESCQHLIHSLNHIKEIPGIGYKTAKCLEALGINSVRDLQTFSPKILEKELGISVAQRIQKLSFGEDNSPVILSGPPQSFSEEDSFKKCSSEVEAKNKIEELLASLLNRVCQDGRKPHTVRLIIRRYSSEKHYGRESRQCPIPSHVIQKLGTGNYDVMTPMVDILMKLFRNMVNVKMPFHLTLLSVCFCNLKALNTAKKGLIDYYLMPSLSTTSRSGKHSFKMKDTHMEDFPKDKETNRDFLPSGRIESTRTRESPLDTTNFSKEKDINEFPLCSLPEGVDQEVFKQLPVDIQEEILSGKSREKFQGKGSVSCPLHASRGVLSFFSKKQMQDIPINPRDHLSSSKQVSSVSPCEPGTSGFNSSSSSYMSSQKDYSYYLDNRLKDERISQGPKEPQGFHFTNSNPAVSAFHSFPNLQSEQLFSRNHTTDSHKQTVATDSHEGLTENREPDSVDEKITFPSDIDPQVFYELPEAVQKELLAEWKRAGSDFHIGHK
# DNA repair nuclease/redox regulator APEX1 (Homo sapiens), sequence (P27695 whole entry, looked up): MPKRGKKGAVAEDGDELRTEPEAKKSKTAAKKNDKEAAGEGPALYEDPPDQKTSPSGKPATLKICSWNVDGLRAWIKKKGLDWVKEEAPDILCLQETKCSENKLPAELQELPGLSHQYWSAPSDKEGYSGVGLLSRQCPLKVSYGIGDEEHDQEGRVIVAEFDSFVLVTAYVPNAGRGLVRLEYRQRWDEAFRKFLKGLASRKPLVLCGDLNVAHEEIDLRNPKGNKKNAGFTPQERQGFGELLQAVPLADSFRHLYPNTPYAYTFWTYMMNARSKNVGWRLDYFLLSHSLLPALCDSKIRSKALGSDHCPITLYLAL
# Lethal(3)malignant brain tumor-like protein 1 (Homo sapiens), sequence (Q9Y468 whole entry, looked up): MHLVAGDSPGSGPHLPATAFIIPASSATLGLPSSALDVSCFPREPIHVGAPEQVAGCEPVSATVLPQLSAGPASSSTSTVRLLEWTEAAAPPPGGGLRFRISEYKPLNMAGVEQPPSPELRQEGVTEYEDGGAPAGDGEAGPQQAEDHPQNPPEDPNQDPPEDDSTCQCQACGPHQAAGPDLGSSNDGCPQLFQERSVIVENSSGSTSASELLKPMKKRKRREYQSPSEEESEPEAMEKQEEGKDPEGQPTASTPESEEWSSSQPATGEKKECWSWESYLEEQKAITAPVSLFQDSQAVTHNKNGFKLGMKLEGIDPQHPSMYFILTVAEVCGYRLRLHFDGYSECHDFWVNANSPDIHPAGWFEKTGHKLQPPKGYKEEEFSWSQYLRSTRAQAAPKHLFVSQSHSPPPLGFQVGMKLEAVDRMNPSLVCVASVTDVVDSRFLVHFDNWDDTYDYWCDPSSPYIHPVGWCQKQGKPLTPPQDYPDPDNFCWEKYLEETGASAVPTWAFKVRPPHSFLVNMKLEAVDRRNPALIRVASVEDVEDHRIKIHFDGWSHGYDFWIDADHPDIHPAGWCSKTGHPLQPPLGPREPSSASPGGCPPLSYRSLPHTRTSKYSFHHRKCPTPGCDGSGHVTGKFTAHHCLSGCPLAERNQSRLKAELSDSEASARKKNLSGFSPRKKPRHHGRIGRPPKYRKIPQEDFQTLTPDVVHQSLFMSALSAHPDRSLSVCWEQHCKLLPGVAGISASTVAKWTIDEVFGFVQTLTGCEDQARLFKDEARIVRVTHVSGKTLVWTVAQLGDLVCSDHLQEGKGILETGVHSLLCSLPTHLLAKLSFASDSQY
# DNA polymerase eta (Homo sapiens), sequence (Q9Y253 whole entry, looked up): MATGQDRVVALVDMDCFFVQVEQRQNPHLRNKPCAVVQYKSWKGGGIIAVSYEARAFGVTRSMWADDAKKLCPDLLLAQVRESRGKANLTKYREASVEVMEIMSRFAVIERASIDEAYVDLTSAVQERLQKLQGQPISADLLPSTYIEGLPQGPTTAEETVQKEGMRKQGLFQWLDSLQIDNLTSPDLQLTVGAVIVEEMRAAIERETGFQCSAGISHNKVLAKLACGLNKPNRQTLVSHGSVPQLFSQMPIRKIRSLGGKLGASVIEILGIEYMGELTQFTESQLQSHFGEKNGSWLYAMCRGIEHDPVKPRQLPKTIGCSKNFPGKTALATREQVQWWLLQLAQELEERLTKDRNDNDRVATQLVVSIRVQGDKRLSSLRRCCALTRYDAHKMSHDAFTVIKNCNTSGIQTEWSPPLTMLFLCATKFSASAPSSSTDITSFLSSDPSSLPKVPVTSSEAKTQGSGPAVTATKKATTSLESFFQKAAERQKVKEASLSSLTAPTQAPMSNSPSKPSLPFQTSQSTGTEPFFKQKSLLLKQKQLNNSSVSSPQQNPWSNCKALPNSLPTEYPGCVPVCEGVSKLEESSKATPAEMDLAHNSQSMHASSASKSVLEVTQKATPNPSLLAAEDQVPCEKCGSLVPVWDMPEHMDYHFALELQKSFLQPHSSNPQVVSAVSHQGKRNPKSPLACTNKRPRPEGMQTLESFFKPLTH
smiles,measurement,setting,value
CCCCn1cc2c(c1-c1ccccc1Br)c(=O)n(C)c(=O)n2C,Potency,[1],inactive
same,Potency,[2],inactive
same,Potency,[3],inactive
same,Potency,[4],inactive
same,Potency,[5],inactive
same,Potency,[6],inactive
COc1c(O)cc2oc(-c3ccc(O)c(O)c3)cc(=O)c2c1O,outcome,[7],inactive
same,outcome,[8],inactive
same,Potency,[9],6.31 µM (active)
same,outcome,[10],inactive
same,Potency,[1],10.7 µM (active)
same,Potency,[2],inactive
same,Potency,[3],inactive
same,Potency,[4],inactive
same,Potency,[5],inactive
same,Potency,[6],inactive
CCC(C)Sc1nc2c(c(=O)[nH]c(=O)n2C)n1CC(O)COc1cccc2ccccc12 (configuration not stated),Potency,[1],inactive
same,Potency,[2],inactive
same,Potency,[3],inactive
same,Potency,[4],inactive
same,Potency,[5],inactive
same,Potency,[6],inactive
COc1cc(OC)c(-c2cc(C(=O)O)ccc2OC)c(OC)c1,Potency,[11],inactive
same,Potency,[1],inactive
same,Potency,[2],inactive
same,activation,[3],"1.75% [at 17.1 µM, percent relative to cAMP agonist control]"
same,Potency,[4],inactive
same,"activity change, negative = inhibition",[5],-0.0153% [at 30.8 µM]
same,activation,[6],38.4% [at 30.8 µM]
COc1ccc(S(=O)(=O)/N=C2\C=C(NS(=O)(=O)c3ccccc3)C(=O)c3ccccc32)cc1,Potency,[12],67 µM (active)
same,Potency,[1],8.49 µM (active)
same,Potency,[2],50.1 µM (active)
same,Potency,[3],100 µM (active)
same,Potency,[4],10.7 µM (active)
same,Potency,[5],inactive
same,Potency,[6],inactive
Cn1c(=O)c(N)c2c3c(c(Br)ccc31)C(=O)c1ccccc1-2,Potency,[11],1.63 µM (active)
same,Potency,[1],26.9 µM (active)
same,Potency,[2],inactive
same,Potency,[3],inactive
same,Potency,[4],26.9 µM (active)
same,Potency,[5],inactive
same,Potency,[6],inactive
O=C1c2cccc3c(O)ccc(c23)C(=O)N1c1ccc(Cl)cc1,Potency,[11],4.11 µM (active)
same,Potency,[1],inactive
same,Potency,[2],112 µM (active)
same,Potency,[3],112 µM (active)
same,Potency,[4],84.9 µM (active)
same,Potency,[5],inactive
same,Potency,[6],39.8 µM (active)
Cc1ccc(N=C2NC(=O)/C(=C/C=C/c3ccco3)S2)cc1C,Potency,[13],21.2 µM (active)
same,Potency,[12],47.4 µM (active)
same,Potency,[14],47.4 µM (active)
same,Potency,[15],53.6 µM (active)
same,Potency,[1],12.6 µM (active)
same,Potency,[2],inactive
same,activation,[3],"-4% [at 17.1 µM, percent relative to cAMP agonist control]"
same,Potency,[4],inactive
same,"activity change, negative = inhibition",[5],5.98% [at 30.8 µM]
same,activation,[6],25.8% [at 30.8 µM]
Cc1cc(C=C2C(=O)c3ccccc3C2=O)c(C)n1-c1ccc(Cl)cc1,Potency,[11],inactive
same,Potency,[1],inactive
same,Potency,[2],inactive
same,activation,[3],"3.84% [at 17.1 µM, percent relative to cAMP agonist control]"
same,Potency,[4],inactive
same,"activity change, negative = inhibition",[5],-26.7% [at 30.8 µM]
same,activation,[6],7.12% [at 30.8 µM]
